Results on 34 compounds are retold here after PubChem BioAssay (NCI).

SMILES strings stand for the structures. About 83,000 compounds went through this panel and 20% of them were active in at least one assay; those are over-represented in the sample as a whole.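 Values shown are percent growth following 48 h exposure of cells in 96-well plates to a single concentration of compound; below 10 was considered active.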 A number with no mark means an inactive call. The source made the active and inactive calls.

What all share (assay): NCI-60 one-dose screen, 48 h (100 = growth as untreated, 0 = no growth, -100 = all killed)
Conditions in all cases: 10 µM unless noted

Assay [1] concerns T-47D breast.
In assay [2] the test system is MDA-MB-435 melanoma.
In assay [3] the test system is SW-620 colon.
For assay [4], the system named is MCF7 breast.
Assay [5] concerns HCT-116 colon.
In assay [6] the test system is HCC-2998 colon.
Assay [7] relates to KM12 colon.
Assay [8] concerns BT-549 breast.

For `CCN(CC)Cc1cc(Nc2ccnc3ccc(OC)cc23)ccc1O`, the growth in assay [1] is -43.9% (active); in assay [2], 47.6%; in assay [3], 27.5%; in assay [4], 22.9%; in assay [5] it was 16.2%; in assay [6], 32.8%. Also, the growth in assay [7] is 42.2%.
As for `NC(=O)N/N=C\c1ccc([N+](=O)[O-])o1`, the growth was 101% in assay [1]; 102% in assay [2]; 96.9% in assay [3]; 94.6% in assay [4]; 109% in assay [5]; 104% in assay [6]. The growth in assay [7] was 98.1%.
With `COc1ccc(-c2cc(-c3cc4ccccc4oc3=O)n(-c3ccccc3)n2)cc1`, the growth is 73.1% in assay [1]; 100% in assay [2]; 66.6% in assay [3]; 76% in assay [4]; 2.14% (active) in assay [5]; 103% in assay [6]. Further, in assay [7], the growth is 69.3%.
With `Fc1ccc(-c2cnc3nonc3n2)c(F)c1`, the growth is 80.8% in assay [1]; 84.4% in assay [2]; 97% in assay [3]; 85% in assay [4]; 96.9% in assay [5]; 93.5% in assay [6]. In addition, the growth in assay [7] was 82.9%.
With `COC(=O)C(Br)(C(=O)OC)C(Br)C(Br)C(Br)c1ccccc1` (stereo not drawn), the growth in assay [8] was 108%; in assay [3] it was -79% (active); in assay [5], -92.6% (active); in assay [6], 98.4%; in assay [7], 89.9%.
For `CSC1=N/C(=C\c2cccc(OCc3ccc(Cl)cc3)c2)C(=O)N1`, the growth in assay [1] is 59.4%; in assay [2] it was 80.6%; in assay [3], 88.1%; in assay [4], 83%; in assay [5] it was 88.8%; in assay [6], 93%. The growth in assay [7] is 79.8%.
In the case of `COc1ccc(C(=O)O)cc1.[Ag]`, the growth is 92.6% in assay [1]; 95.3% in assay [2]; -61.9% (active) in assay [3]; 94.5% in assay [5]; 104% in assay [6]; 87% in assay [7].
Consider `CC(=O)c1ccc(N2C(=O)c3ccc(Oc4ccccc4)cc3C2=O)cc1`, for which the growth in assay [1] is 106%; in assay [2] it was 96.3%; in assay [3], 98.8%; in assay [4] it was 101%; in assay [5], 104%; in assay [6] it was 99.4%. The growth in assay [7] was 95.6%.
For `COc1ccc(-n2nc(C(=O)Nc3ccc(F)cc3)nc2-c2cc(OC)c(OC)c(OC)c2)cc1`, the growth in assay [1] is 75.3%; in assay [3], 96.6%; in assay [4], 91.8%; in assay [5], 80.9%; in assay [7], 96%.
Consider `CN1C(=O)C(C2=NNC(c3ccccc3C(=O)O)C2)C(=O)N(C)C1=O` (stereo not drawn), for which the growth in assay [1] is 87.4%; in assay [2] it was 104%; in assay [3] it was 99.7%; in assay [4], 99.7%; in assay [5], 99.4%; in assay [6] it was 117%. In addition, the growth in assay [7] was 104%.
In the case of `Cn1cnc([N+](=O)[O-])c1S(=O)(=O)Oc1ccccc1`, the growth is 5.06% (active) in assay [1]; 101% in assay [2]; 56% in assay [3]; 84.3% in assay [4]; 68.4% in assay [5]; 101% in assay [6]. For the same compound, the growth in assay [7] is 100%.
For the compound `CS(=O)(=O)c1ccc(Cl)c([N+](=O)[O-])c1`, the growth in assay [1] was 104%; in assay [2], 99.1%; in assay [3], 67.9%; in assay [4], 107%; in assay [5], 105%; in assay [6], 109%. The growth in assay [7] was 75.3%.
Take `CCC(=O)OCc1ccc(OC)cc1`: the growth in assay [1] is 103%; in assay [2], 112%; in assay [3], 111%; in assay [4], 107%; in assay [5], 98.7%; in assay [7] it was 137%.
On to `COc1cccc(C2C(C#N)=C(N)Oc3cc4c(cc32)OCO4)c1` (stereo not drawn), for which the growth in assay [1] is 59.9%; in assay [2] it was -12.3% (active); in assay [3] it was 26.9%; in assay [4], 13.2%; in assay [5], 5.12% (active); in assay [6] it was 21.8%. Moreover, in assay [7], the growth was 0.487% (active).
Take `Cc1nc(N)nc2c1CCC(Nc1ccccc1)S2` (stereo not drawn): the growth in assay [1] is 101%; in assay [2], 101%; in assay [3] it was 102%; in assay [4] it was 104%; in assay [5], 97%; in assay [6], 104%. For the same compound, the growth in assay [7] was 110%.
As to `CCOC(=O)c1ccc(NC(=O)CSC(N)=O)cc1`, the growth in assay [1] was 131%; in assay [2], 113%; in assay [3] it was 103%; in assay [4], 99.3%; in assay [5], 87.9%; in assay [6], 105%. Also, the growth in assay [7] was 111%.
Take `CCOC(=O)Cn1c(-c2nonc2NC(=O)c2ccccc2F)nc2ccccc21`: the growth in assay [1] was 75.6%; in assay [2], 49.3%; in assay [3], 38.5%; in assay [4], 37%; in assay [5] it was 22.9%; in assay [6], 33.3%. The growth in assay [7] is 41.1%.
On to `CCN(CC)C(=O)O/N=C(/C)c1ccccc1`, for which the growth in assay [1] is 110%; in assay [2], 104%; in assay [3], 106%; in assay [4], 97.1%; in assay [5], 104%; in assay [6], 104%. Moreover, in assay [7], the growth was 102%.
Consider `Clc1cccc(CNc2c3ccccc3nc3ccccc23)c1`, for which the growth in assay [1] is 40.9%; in assay [2] it was 46.6%; in assay [3], 12%; in assay [4] it was 0.909% (active); in assay [5] it was 8.69% (active); in assay [6], -53.6% (active). The growth in assay [7] was 40.8%.
On to `CCN1C(=O)C(C)C=C(C)C=C1C` (stereo not drawn), for which the growth is 102% in assay [1]; 114% in assay [2]; 114% in assay [3]; 106% in assay [4]; 112% in assay [5]; 103% in assay [6]. The growth in assay [7] is 100%.
In the case of `CCCCCCCCCCCCCCCC1=NC(C)(C)CN1C(C)C`, the growth is -11.2% (active) in assay [1]; -59.3% (active) in assay [2]; -69.1% (active) in assay [3]; -27.6% (active) in assay [4]; -73.5% (active) in assay [5]; -89.9% (active) in assay [6]. Moreover, the growth in assay [7] is -73.2% (active).
On to `COc1ccc2c(c1)sc1nc(-c3ccccc3)c(-c3cccc4ccccc34)n12`, for which the growth in assay [1] was 60.5%; in assay [2] it was -49.4% (active); in assay [3] it was 27.8%; in assay [5], 18.6%; in assay [6] it was -26.8% (active); in assay [7], 15.7%.
On to `O=C(c1ccccc1)C(CCc1ccccn1)CCc1ccccn1`, for which the growth in assay [1] was 92.3%; in assay [2], 108%; in assay [3], 107%; in assay [4], 106%; in assay [5], 94%; in assay [6], 96.5%. The growth in assay [7] was 109%.
For the compound `Clc1ccccc1CNc1c2ccccc2nc2ccccc12`, the growth in assay [1] is 30.4%; in assay [2], 27.2%; in assay [3] it was 9.61% (active); in assay [4], -0.21% (active); in assay [5] it was 8.1% (active); in assay [6], -17.2% (active). The growth in assay [7] is 22%.
In the case of `O=C1C(Cl)=C(Nc2cccc3ccccc23)C(=O)c2ccccc21`, the growth in assay [1] is 34.3%; in assay [3], 68.9%; in assay [4], 44%; in assay [5], 47.7%; in assay [6] it was 103%; in assay [7] it was 58.4%.
Consider `C[C@@H]1CC2C3CCC4=CC(=O)C=C[C@]4(C)[C@@]3(Cl)[C@@H](O)C[C@]2(C)[C@@]1(OC(=O)c1ccco1)C(=O)CCl` (stereo partly drawn), for which the growth in assay [1] is 97.1%; in assay [2] it was 73.4%; in assay [3] it was 95.3%; in assay [4], 58.9%; in assay [5] it was 57.4%; in assay [6] it was 75.9%. The growth in assay [7] is 76.9%.
As for `O=C1/C(=C/c2cc(F)cc(F)c2)Cc2cc(F)cc(F)c21`, the growth is 107% in assay [1]; 94.8% in assay [2]; 99.2% in assay [3]; 56.7% in assay [4]; 79.8% in assay [5]; 105% in assay [6]. Moreover, the growth in assay [7] is 92.6%.
On to `Cc1ccsc1C(=O)CC(=O)C(F)(F)C(F)(F)C(F)(F)F`, for which the growth is 101% in assay [1]; 105% in assay [2]; 103% in assay [3]; 96.6% in assay [4]; 109% in assay [5]; 111% in assay [6]. For the same compound, the growth in assay [7] is 107%.
As to `COc1cc(C2CC(=O)Nc3c2cnn3C)cc(OC)c1OC` (stereo not drawn), the growth is 96.1% in assay [1]; 105% in assay [2]; 108% in assay [3]; 97.1% in assay [4]; 100% in assay [5]; 108% in assay [6]. In assay [7], the growth was 105%.
With `C=C1C(=O)O[C@H]2[C@H]1CC/C(COC(=O)N[C@@H](Cc1c[nH]c3ccccc13)C(=O)OC)=C\CC[C@@]1(C)O[C@@H]21`, the growth in assay [1] is -16.9% (active); in assay [2], 49.1%; in assay [3], -6.63% (active); in assay [4], 11.7%; in assay [5] it was -78% (active); in assay [6], 82.4%. The growth in assay [7] was 74.6%.
As to `O=C(Nc1ccc(Cl)cc1)c1cc(-c2ccc(Cl)cc2)c2sc(=O)[nH]c2n1`, the growth in assay [1] is -22.8% (active); in assay [2] it was 7.39% (active); in assay [3], 8.1% (active); in assay [4] it was 0.758% (active); in assay [5] it was 0.269% (active); in assay [6], 19.1%. Also, in assay [7], the growth is 4.21% (active).
For `CS(=O)(=O)c1ccc(C(=O)N/N=C/c2cccc3ccccc23)cc1`, the growth was 85.3% in assay [1]; 17.1% in assay [2]; 63.2% in assay [3]; 44.9% in assay [4]; 61.8% in assay [5]; 84.5% in assay [6]. Also, the growth in assay [7] was 50.8%.
Regarding `COc1cc(C2CC(c3ccccc3)=NN2C=O)ccc1Oc1ccnc2cc(Cl)ccc12` (stereo not drawn), the growth was 33.6% in assay [1]; 36% in assay [2]; 87.9% in assay [3]; 50.5% in assay [4]; 54.7% in assay [5]; 49.9% in assay [7].
Regarding `CCCCCCCOc1cccc(/C=C2\N=C3SCCCN3C2=O)c1`, the growth in assay [1] was -15.5% (active); in assay [2], 100%; in assay [3], 99.3%; in assay [4], 92.1%; in assay [5] it was 88.6%; in assay [7], 85.8%.
